# Measurements as given in PubChem BioAssay (NCI).
# This is part of a sample that, as a whole, favours compounds with a hit. Of some 83,000 tested, about 20% had one in any assay.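 Method: cells in 96-well plates; compound added at one concentration; 48 h incubation; percent growth measured; values under 10 scored active.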 Unmarked numbers belong to inactive results. Activity calls are given as the source filed them.
# Legend:
# Test in all cases: NCI-60 one-dose screen, 48 h (100 = growth as untreated, 0 = no growth, -100 = all killed)
# Conditions in all cases: 10 µM unless noted
# DU-145 prostate = test system: DU-145 prostate
# K-562 leukemia = test system: K-562 leukemia
# MALME-3M melanoma = test system: MALME-3M melanoma
# MDA-MB-231 breast = test system: MDA-MB-231 breast
# RXF 393 renal = test system: RXF 393 renal
# SF-268 CNS = test system: SF-268 CNS
# SF-295 CNS = test system: SF-295 CNS
# SF-539 CNS = test system: SF-539 CNS
# UACC-257 melanoma = test system: UACC-257 melanoma
# M14 melanoma = test system: M14 melanoma
SMILES,growth (DU-145 prostate),growth (K-562 leukemia) [%],growth (MALME-3M melanoma),growth (MDA-MB-231 breast) [%],growth (RXF 393 renal) [%],growth (SF-268 CNS) [%],growth (SF-295 CNS),growth (SF-539 CNS),growth (UACC-257 melanoma) [%],growth (M14 melanoma)
S=c1[nH]nc(-c2cc3ccc2CCc2ccc(cc2)CC3)n1C1CC1,108%,97.9,97%,99.5,105,103,93.8%,98%,105,97.8%
CCOC(=O)/C(C#N)=C1/C(=O)Nc2ccccc21,123%,132,108%,116,117,122,113%,99.7%,123,94.6%
O=C(Nc1ccc2c(c1)OCCO2)C(=O)c1c[nH]c2ccccc12,7.38% (active),12.2,46.6%,28.9,24.3,46.1,23.8%,-6.87% (active),70.7,
Cn1ccc(=O)c(S(N)(=O)=O)c1,119%,93.4,95.5%,101,85.8,100,102%,103%,109,
O=c1[nH]c2ccc(Br)cc2c2c1C(c1ccc(Cl)cc1)c1c(ncn3nc(-c4ccco4)nc13)O2 (stereo not drawn),90%,80,77.5%,48.6,59.1,74.3,87.9%,65.5%,98.3,74.9%
COc1ccc(-c2nc(/C=C3/C(=O)Nc4ccc(F)cc43)c3ccccn23)cc1,102%,87.2,130%,89.2,112,107,140%,117%,102,106%
COc1cc([N+](=O)[O-])c2ncccc2c1O,8.92% (active),130,-25.9% (active),98.6,93.3,88.2,3.61% (active),24.3%,48,-23.9% (active)
OCCCCCCNc1ncnc2cc(Cl)ccc12,104%,84.6,100%,99.7,116,97.2,99%,92.8%,90.7,96.3%
COc1ccc(S(=O)(=O)n2cc(C(=O)C(=O)Nc3ccncc3)c3ccccc32)cc1F,86.4%,58.8,76.4%,57.1,90.9,81.7,43.2%,69.1%,105,93.2%
CC1CN(c2oc(-c3ccccc3)nc2C#N)CC(C)O1 (stereo not drawn),99.7%,97.6,102%,101,104,98.2,99.1%,98.6%,103,99.3%
CCO/C=N/C1=C(C#N)C(c2ccc(Cl)cc2)c2c(c3ccc(C)cc3[nH]c2=O)O1 (stereo not drawn),103%,88.1,81.8%,59.6,73.9,90.7,89.6%,75.9%,97.2,87.1%
COc1cc(NC(=O)SC2=NCCS2)cc(OC)c1,101%,93.6,102%,110,120,106,113%,90.6%,104,103%
O=C(Nc1ccc(NCCN2CCOCC2)nc1)c1ccc([N+](=O)[O-])cc1,106%,103,105%,103,124,103,91.3%,95.6%,93.1,105%
COc1ccc(Nc2[nH]n3c(=O)cc(C)nc3c2C(N)=O)c(OC)c1,112%,101,126%,84.9,98.1,97.8,102%,91.2%,85.1,106%
